This is an account of results in the supplement of paper PMC6555819.

The test has as its system VDR:RXRa (NR concentration 270 nM, RXRa partner concentration 90 nM). In words: PBM binding z-score (relative to random genomic background probes); higher = stronger binding; sequences stand for … in GC…GCGATTGACAGCGTAGAATGAAGG
The protocol:
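Protein-binding microarray (Agilent 4x180K custom design, double-stranded 60-nt probes: 5' GC cap, 34-nt variable region, 24-nt constant primer region; full probe sequence given). Purified or IVT nuclear receptor:RXRα heterodimers (3:1 NR:RXRα, mostly 270:90 nM) or homodimers were incubated for 1 h in PBS with 2% milk and no ligand, then detected with Alexa488 antibodies. Fluorescence from o1-orientation probes (~5 replicates averaged) was converted to z-scores against 500 random hg19 background probes. Variable regions are seed direct-repeat (DR0–DR5) sites, all their single-nucleotide variants and half-site ablations.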
Turning to CCTACTGGGCCAAAGGTTATTGATTCCAATGCTC, the PBM binding z-score worked out at 1.34.

For the sequence CCTACTGGGCCACGAAAGGTCATTGAATCAGTGA, the PBM binding z-score came out at 4.14.

In turn, CCTTACGGGTCACTCCAGGTTATAGAATCGGAGT gave a PBM binding z-score of 4.17.

Sequence CAAACTAGGACACGAAAGGTCAAAGTCGAATGAC displayed a PBM binding z-score of 4.78.

GCGACTGGTGCAAAGCAGGTTACCATAAGGTTGG came in with a PBM binding z-score of -0.134.

GATACAGGGTCAGCTAGAGGCGAGAGTATGGAAA had a PBM binding z-score of 2.6.

In turn, ATCTCTAGGTAAGACTCAGTTGAGTGAAGAACGC had a PBM binding z-score of -0.0518.

Turning to ATGGAAAGGTCGAGGTGAGTATAGAGAAAGGGAA, the PBM binding z-score worked out at 2.81.

Turning to TTACCATGGTGAGCTGAGGTCGTTGATCCAACTC, the PBM binding z-score came out at 1.57.

As to ACTAGTAGGCCAAGTTTGGGTCACTCAAACAAAG, the PBM binding z-score came to 0.967.

CTACCAAGGTGAACAAGGACGTTGATTACTATTC came in with a PBM binding z-score of 3.82.

Regarding GCTGCTAGGTCAACTGATGGTCAGGTAAAGCTCG, the PBM binding z-score was determined as 1.69.

Take GCTCGGAGGGCAAGGTCAGAGCTTTGTCCGTAGA: the PBM binding z-score was 1.72.

In turn, ACTAGCAGGCCAAGTTTAGGTCACTCAAACAAAG showed a PBM binding z-score of 0.781.

AATACAGGGTCATCGTAGGCCAGAGAACGCACAG: the PBM binding z-score was found to be 5.24.

TAGACTAGGTCAGATCGGGCCAGTATACGCTATA: the PBM binding z-score amounted to 0.598.

Sequence TTACCAATGTGAGCTGAGGTCGTTGATCCAACTC came in with a PBM binding z-score of 1.78.

On to GCTACAGGGTCAAGGCCAGAGTACGCGTATTGAT, for which the PBM binding z-score came to 4.28.

For TAGCCTAGGTCGTTGGGCCAGTATAGTACGCATC, the PBM binding z-score is 0.153.

CTCGAAAGGTCGTGCCCAGGTGAGTATACCAAAC displayed a PBM binding z-score of 3.33.

TCCTGTAGATCAGCAGGTTAAGAAAGCTGGCCAA: the PBM binding z-score is 0.177.

TAGCCTAGGTCATTGGGCCAGTACAGTACGCATC: the PBM binding z-score worked out at 2.19.

The sequence TTACCAAGGTGAAGGACGTTGATCCCTCTGTAGA registered a PBM binding z-score of 0.111.

Sequence CCGACTGGGGCACAAGGTTACCATAAGCCAGCCC yielded a PBM binding z-score of 0.209.

As to TCAGACAGGTGAAGGAAACTCAGGTACGCAGTCG, the PBM binding z-score is 0.447.

Regarding CAAACTAGGTCAAAGGTGAAAGTCGAGCCAACCA, the PBM binding z-score is 4.04.

TCTTGTAGATCAAGCAGGTTAAAAAAGCCTGAGT displayed a PBM binding z-score of 1.04.

In the case of CTCGAAAGGCCGGTTGAGGTGAGTATACGGATAA, the PBM binding z-score is -0.304.

Take CCTACTGGGCCAAGGTCATTGAACAGTCAAAGCA: the PBM binding z-score is 3.39.

TCTTGTAGATCACGCAGGTTAAGAAAGCCTGAGT displayed a PBM binding z-score of 0.662.

Sequence CCTTACGGGTCACTCCAGGTTTTAGCATCGGAGT registered a PBM binding z-score of 3.47.

Sequence GGAACGAGGGCAAAGTTGATACCATCTGTCGACG had a PBM binding z-score of 1.48.

For CAAACTAGGTCAAGAGGTCTAAGTCCGCTTCCCG, the PBM binding z-score came out at 3.91.

In turn, CGTCCAAGGTCAATGCCAGGTCAGTGAAAGCATT displayed a PBM binding z-score of 4.96.

CCGACTGGCGCAAAGGTTACCATACTCAGTACGA yielded a PBM binding z-score of 0.854.

The sequence GGAAAGAGGGCAAAGTTGATAGCATCTGTCGACG returned a PBM binding z-score of 1.53.

In turn, CCTTACGGGTCACTGACAGGTTGTAGCATTTGGA showed a PBM binding z-score of 3.34.

Take ATACCAAGGTAATCGTGAGGTCGTTGATACTAAC: the PBM binding z-score worked out at 3.1.

On to ACTAGCAGGCCAAGGTTGGGTCACTCAAACAAAG, for which the PBM binding z-score is 0.381.

The sequence GGAACGAGGGCATTCGAGTTGAAAGCATGGCGAT registered a PBM binding z-score of 3.59.
